Measured values: paper PMC5913336, “True equilibrium measurement of transcription factor-DNA binding affinities using automated polarization microscopy”

These sequences were tested against T1, Cad (Drosophila melanogaster, UniProt P09085 273-344) (assay: FP; 20 mM Tris-acetate pH 7.0, 50 "nM" NaCl as printed (probably mM), 0.01% Tween 20, 0.1 mM DTT; conventional titration). Settings: tags: N-GST (pGEX-6P-1, kept); dsDNA, one strand shown.
T1 sequence: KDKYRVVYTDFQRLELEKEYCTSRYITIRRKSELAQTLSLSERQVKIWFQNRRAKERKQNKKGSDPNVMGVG

Sequence | binding signal
CACTTTATATA | 3 Kd / Kd of best base at the position
CACTTTTCATA | 17.6 Kd / Kd of best base at the position
CAGTTTTTATA | 1.11 Kd / Kd of best base at the position
CACTTTTAATA | 4.1 Kd / Kd of best base at the position
